Calls of active or inactive are those of the source.
Tests used:
[1] = target: Albumin (Bos taurus) (UniProt P02769); test: bovine serum albumin binders on microarray, profiling panel, artefact control for SMM control protein annotation, biochemical, small-molecule microarray, Alexa647 label, 635/667 nm fluorescence (AID 1118); conditions: BSA-A647 binding, fluorescence 635 nm, higher = more signal;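 further: score merges 667 nm emission intensity and signal-to-noise per printed compound spot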
[2] = small-molecule microarray binders of probe aXIP, primary screen, biochemical, NeuroSMM set, 635/667 nm fluorescence (AID 1119); conditions: higher = more signal, called active from +8 up or from −8 down;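 further: probe is the protein aXip251-270 applied at 1 µg/mL to compound-printed slides; binding of probe to printed compounds measured as 667 nm fluorescence plus signal to noise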
[3] = small-molecule binders of probe aNOTCH3, primary screen, biochemical, small-molecule microarray, 635/667 nm fluorescence (AID 1120); conditions: higher = more signal;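 further: probe is a biotin-tagged antibody raised against NOTCH3 rather than NOTCH3 protein; score merges spot fluorescence near 667 nm with spot signal to noise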
[4] = small-molecule binders of probe aNOTCH2, primary screen, biochemical, small-molecule microarray, 635/667 nm fluorescence (AID 1121); conditions: higher = more signal;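 further: score merges feature fluorescence read at 667 nm with its signal to noise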
[5] = target: Carbonic anhydrase 2 (Homo sapiens) (UniProt P00918); test: CAII small-molecule binders, profiling panel, biochemical, small-molecule microarray, Alexa647-labelled CAII (AID 1122); conditions: CAII-A647 binding fluorescence, higher = more signal
[6] = COS7 lysate on small-molecule microarray, probe aHis, 635 nm (AID 1123); conditions: COS7 cell lysate, fluorescence, higher = more signal;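 further: z-score combines 667nm fluorescence intensity with signal-to-noise per printed compound spot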
[7] = compound binding in COS7 lysate, probe aLAP1, primary screen, cell lysate, small-molecule microarray (AID 1124); conditions: probe aLAP1, fluorescence, higher = more signal;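 further: lysate comes from COS7 cells expressing LAP1 and is applied at 0.3 µg/mL; score merges spot fluorescence near 667 nm with signal-to-noise over triplicate slides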
[8] = tested on: Sam68 (KHDRBS1); test: Sam68 small-molecule binders, primary screen, biochemical, small-molecule microarray, 635 nm fluorescence (AID 1125); conditions: small-molecule microarray binding, higher = more signal;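 further: score merges 667 nm channel intensity with signal to noise over triplicate slides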
[9] = tested on: Chordin-like protein 2 (CHRDL2); test: CHRDL2 small-molecule binders, primary screen, biochemical, small-molecule microarray, 635 nm fluorescence (AID 1126); conditions: small-molecule microarray binding, fluorescence 635 nm; higher = more signal;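 further: printed compound slides probed with Chrdl2 protein at 4 µg/mL for 1 h at 4 C; score merges 667 nm emission intensity with signal to noise over three replicate slides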
[10] = target: Concanavalin-A (Canavalia ensiformis) (UniProt P02866); test: ConA small-molecule binders, primary screen, artefact control for SMM control protein annotation, biochemical, small-molecule microarray, Alexa647 label, 635 nm (AID 1127); conditions: ConA-A647 binding fluorescence, higher = more signal;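 further: z combines 667 nm emission intensity with signal-to-noise across three replicate slides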
Chain of Concanavalin-A (Canavalia ensiformis) (P02866 whole entry, looked up): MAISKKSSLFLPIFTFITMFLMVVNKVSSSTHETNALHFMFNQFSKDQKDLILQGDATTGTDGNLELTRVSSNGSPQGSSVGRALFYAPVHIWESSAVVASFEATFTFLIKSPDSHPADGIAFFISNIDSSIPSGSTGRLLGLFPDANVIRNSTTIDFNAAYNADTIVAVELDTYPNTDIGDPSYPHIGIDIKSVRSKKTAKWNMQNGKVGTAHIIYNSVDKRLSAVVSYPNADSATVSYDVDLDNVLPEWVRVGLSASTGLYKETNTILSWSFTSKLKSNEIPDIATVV

Chain of Albumin (Bos taurus) (P02769 whole entry, looked up): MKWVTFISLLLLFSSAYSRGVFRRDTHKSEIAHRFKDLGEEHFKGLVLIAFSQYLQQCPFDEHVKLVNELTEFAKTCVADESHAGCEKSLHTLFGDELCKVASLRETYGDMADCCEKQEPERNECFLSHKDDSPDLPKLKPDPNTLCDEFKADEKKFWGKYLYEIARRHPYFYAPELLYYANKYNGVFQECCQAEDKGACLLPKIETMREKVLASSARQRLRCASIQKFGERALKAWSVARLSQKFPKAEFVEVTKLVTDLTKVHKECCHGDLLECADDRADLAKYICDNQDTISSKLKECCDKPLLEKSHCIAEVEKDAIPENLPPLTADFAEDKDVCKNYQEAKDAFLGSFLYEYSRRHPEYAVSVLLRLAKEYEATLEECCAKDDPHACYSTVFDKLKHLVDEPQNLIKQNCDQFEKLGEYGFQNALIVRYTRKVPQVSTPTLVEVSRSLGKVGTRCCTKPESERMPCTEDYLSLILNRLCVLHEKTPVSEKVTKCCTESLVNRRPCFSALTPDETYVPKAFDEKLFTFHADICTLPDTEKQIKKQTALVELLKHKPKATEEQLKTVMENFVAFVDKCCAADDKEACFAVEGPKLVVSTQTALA

| SMILES | composite z-score [1] | composite Z-score [2] | composite z-score [3] | composite z-score [4] | composite z-score [5] | composite z-score [6] | composite z-score [7] | composite z-score [8] | composite z-score [9] | composite z-score [10] |
| --- | --- | --- | --- | --- | --- | --- | --- | --- | --- | --- |
| COCCOC(=O)N1C(=O)[C@@]2(c3cc(C#CCC(C(=O)OC)C(=O)OC)ccc31)[C@H](C(=O)N1CCc3cc(OC)c(OC)cc3C1)[C@H]1C(=O)O[C@H](c3ccccc3)[C@H](c3ccccc3)N1[C@@H]2c1ccc(O)cc1 | -0.129 | 0.131 (inactive) | 0.23 | -0.0715 | 0.213 | 1.72 | 0.617 | 1.17 | 1.05 | 0.919 |
| CC(C)C[C@H]1NC(=O)[C@H](Cc2ccccc2)NC(=O)[C@@]23C(=O)N[C@@H](Cc4ccccc4)C2[C@H](C)[C@@]2(C)O[C@H]2C3/C=C/C/C=C\CNC1=O (stereo not given in full) | -0.235 | 0.63 (inactive) | -0.0077 | -0.153 | 0.535 | 1.14 | 0.495 | 1.3 | 0.937 | 0.738 |
| CN1C(=O)C2C(C1=O)C1C=C(c3ccc(CO)cc3)C2C(c2cccs2)N1C (stereo not given) | 0.935 | 0.891 (inactive) | -0.0044 | -0.146 | 0.76 | 0.784 | 1.08 | 0.47 | -0.125 | 1.18 |
| COc1cccc(C[C@H]2C[C@@H](CO[Si](C(C)C)(C(C)C)C(C)C)N3C(=O)[C@@]4(C(C)=O)O[C@@]23[C@@H]2C(=O)N(C)C(=O)[C@@H]24)c1 | 0.166 | 0.544 (inactive) | -0.231 | -0.118 | 0.0137 | 0.332 | -0.316 | 0.984 | 0.908 | 0.117 |
| COCCCN1C(=O)[C@@]2(Cc3ccccc31)c1ccccc1C(=O)N(Cc1ccccc1OC)[C@H]2c1ccc(CO)cc1 | 0.345 | 0.449 (inactive) | -0.147 | -0.101 | 0.799 | 0.374 | 1.34 | -0.0726 | -1.21 | 0.254 |
| COC(=O)[C@@]1(Cc2ccccc2)[C@H]2c3cc(C(=O)N4CCCC4)n(Cc4ccc(C(F)(F)F)nc4)c3C[C@H]2CN1C(=O)c1ccccc1 | 0.958 | -0.296 (inactive) | 0.843 | 0.292 | 0.478 | 3.1 | 0.232 | 1.31 | -0.873 | 1.16 |
| C=CC[C@@]1(C(=O)N(C)C)N=C(c2ccc(OCCCO)cc2)O[C@@H]1c1ccccc1 | 0.434 | -0.593 (inactive) | 0.315 | 0.182 | 0.644 | 2.59 | 1.01 | -0.108 | 0.0028 | 0.148 |
| CN(C)CCCNC(=O)[C@@H]1c2ccccc2C(=O)N(C2Cc3ccccc3C2)[C@H]1c1ccc(CO)cc1 | 0.274 | 0.0516 (inactive) | -0.45 | 0.197 | 0.505 | 0.132 | 0.682 | 1.3 | -0.0701 | 0.491 |
| C=CC[C@]1(C(=O)OC)N=C(c2ccc(OCCCO)cc2)O[C@H]1c1ccccc1N=[N+]=[N-] | -0.899 | 0.0557 (inactive) | 0.734 | 0.26 | 0.429 | 2.87 | 0.198 | 1.3 | 1.14 | 1.09 |
| COc1ccc(NN2C(C(O)c3ccc(OC)cc3)C=CC3C(=O)N(C4CCCCC4)C(=O)C32)cc1 (stereo not given) | 0.828 | 0.297 (inactive) | 0.124 | -0.0037 | 0.405 | 1.1 | 0.0023 | 1.28 | -0.138 | 0.872 |
| C=CCOC(=O)[C@H]1[C@@H]2C(=O)O[C@@H](c3ccccc3)[C@@H](c3ccccc3)N2[C@@H](c2ccc(OCCOC(=O)[C@@H]3C[C@@H]4C(=O)N[C@@H](CC(C)C)C(=O)N4[C@@H]3c3ccc(O)cc3)cc2)[C@]12C(=O)Nc1ccc(I)cc12 | 0.822 | 1.65 (inactive) | 0.0469 | -0.0486 | 0.668 | 2.52 | 0.0414 | 1.3 | 1.33 | 1.13 |
| [N-]=[N+]=NCc1ccccc1[C@@H]1OC(c2ccc(OCCCO)cc2)=N[C@]1(Cc1ccccc1)C(=O)NCc1ccccc1 | 0.937 | -0.04 (inactive) | 0.0774 | -0.0349 | 0.782 | 2.99 | 0.388 | 0.826 | -0.691 | 1.08 |
| CCCC[C@H]1OB(O)C[C@H]2C1=C(COC)C[C@H]1C(=O)C=CC(=O)[C@H]12 | -0.183 | 0.727 (inactive) | 0.029 | 0.144 | -0.104 | -0.279 | -0.236 | 0.684 | 0.676 | 0.486 |
| O=C1N(Cc2ccccc2)c2ccccc2[C@H]2OC(c3ccc(OCCCO)cc3)=N[C@@]12Cc1ccccc1 | -0.465 | 1.19 (inactive) | 0.0271 | -0.131 | 0.606 | 2.42 | 1.1 | 1.3 | 0.41 | 1.06 |
| COCCOC(=O)N1C(=O)[C@@]2(c3cc(C#CCCO)ccc31)[C@H](C(=O)N1CCN(c3ncccn3)CC1)[C@H]1C(=O)O[C@H](c3ccccc3)[C@H](c3ccccc3)N1[C@@H]2c1ccc(O)cc1 | 0.506 | 0.168 (inactive) | -0.236 | -0.245 | 0.244 | 1.4 | 0.298 | 1.29 | 0.182 | 0.983 |
| COc1ccc([Si](C)(C)[C@H]2[C@H](CCn3cc([C@H](O)c4ccccc4)nn3)O[C@@]3(C(=O)N(C)c4c(Br)cc(C)cc43)[C@@H]2C)cc1 | -0.628 | 1.94 (inactive) | -0.259 | -0.103 | -0.149 | -0.215 | -0.112 | 0.0516 | 0.182 | 0.005 |

| SMILES | composite z-score [1] | composite Z-score [2] | composite z-score [3] | composite z-score [4] | composite z-score [5] | composite z-score [6] | composite z-score [7] | composite z-score [8] | composite z-score [9] | composite z-score [10] |
| --- | --- | --- | --- | --- | --- | --- | --- | --- | --- | --- |
| C=CCNC(=O)[C@@H]1[C@H]2C(=O)O[C@H](c3ccccc3)[C@H](c3ccccc3)N2[C@H](c2ccccc2OCCO)[C@@]12C(=O)N(C(=O)OCCOC)c1ccc(C#CCCO)cc12 | 0.538 | -0.0086 (inactive) | 0.0807 | -0.112 | 0.64 | 0.797 | 0.77 | 1.29 | 0.0117 | 0.953 |
| CCCCC(O)C1C=CC2C(=O)NC(=O)C2N1Nc1ccccn1 (stereo not given) | 0.082 | 0.0557 (inactive) | -0.155 | 0.0377 | 0.885 | -0.234 | 0.386 | -1.01 | -0.0858 | 0.344 |
| CC(C)C(=C=CC[C@@H](O)c1cccc(OCCO)c1)CCO | 0.161 | -0.137 (inactive) | 0.0996 | -0.0519 | 0.705 | 0.502 | 0.0157 | 0.0316 | 0.55 | -0.114 |
| COCCOC(=O)N1C(=O)[C@@]2(c3ccccc31)[C@H](C(=O)N1CCCCCCC1)[C@H]1C(=O)O[C@H](c3ccccc3)[C@H](c3ccccc3)N1[C@@H]2c1ccc(O)cc1 | 0.816 | 4.39 (inactive) | 2 | 0.95 | 0.608 | 3.97 | 2.11 | 1.3 | 1.41 | 1.03 |
| C=CCC(OC(C)=O)[C@@H]1[C@@H](N(Cc2ccc(-c3ccccc3)cc2)C(=O)c2ccc(-c3ccccc3)cc2)c2cc(OCCCO)ccc2N1C(=O)c1ccc2ccccc2n1 (stereo not given in full) | -0.211 | -0.314 (inactive) | 0.195 | -0.12 | -0.0785 | -0.137 | 0.504 | 0.504 | 0.169 | -0.309 |
| C[C@@H](OCc1ccccc1)C1NC(=O)[C@@]23C(=O)N[C@@H](Cc4ccccc4)C2[C@H](C)[C@@]2(C)O[C@H]2C3/C=C/C/C=C\CNC(=O)[C@H](Cc2ccccc2)NC1=O (stereo not given in full) | 0.126 | 0.069 (inactive) | -0.0026 | -0.153 | 0.618 | 0.332 | -0.149 | -0.24 | 0.665 | -0.052 |
| CC(C)CNC(=O)[C@@H]1c2ccccc2C(=O)N(Cc2ccccc2Cl)[C@H]1c1ccc(CO)cc1 | -0.261 | 0.191 (inactive) | -0.212 | -0.0404 | 0.687 | 1.57 | 0.397 | -0.537 | -0.686 | -1.68 |
| CC(C)[C@@H](C(=O)O)n1cc(-c2ccccc2)nn1 | 0.739 | 0.0388 (inactive) | -0.0225 | -0.0454 | 0.39 | 0.575 | 0.547 | 1.06 | -0.145 | 1.12 |
| C=CCNC(=O)[C@@H]1[C@H]2C(=O)O[C@H](c3ccccc3)[C@H](c3ccccc3)N2[C@H](c2ccc(O)cc2)[C@@]12C(=O)Nc1ccc(C#CC3(O)CCCCCC3)cc12 | -0.277 | 0.156 (inactive) | 0.39 | -0.179 | 0.653 | 1.04 | 0.107 | -0.133 | 0.227 | -0.197 |
| CC(=O)n1cc(C(O)C2C=CC3C(=O)N(c4ccccc4)C(=O)C3N2Nc2ccccc2F)c2ccccc21 (stereo not given) | 0.332 | 0.169 (inactive) | -0.189 | -0.162 | 0.754 | 1.84 | 0.386 | 0.505 | -0.997 | 0.76 |
| CCOC(=O)C[C@H]1[C@H](OC(=O)Cc2ccc3c(c2)OCO3)[C@@H](NC(=O)c2ccccc2)c2cc(OCCCO)ccc2N1C(=O)Cc1ccc(OC)cc1 | 0.521 | -0.751 (inactive) | -0.116 | -0.0974 | 0.544 | 1.04 | -0.0337 | 0.683 | -0.302 | 0.808 |
| [N-]=[N+]=NCc1ccccc1[C@H]1OC(c2ccc(OCCCO)cc2)=N[C@@]1(Cc1ccccc1)C(=O)N1CCOCC1 | 0.912 | 0.475 (inactive) | 0.754 | 0.294 | 0.55 | 2.97 | 0.204 | 1.3 | -0.0573 | 1.14 |
| COc1cc(OC)c(C(O)C2C=CC3C(=O)N(c4ccccc4)C(=O)C3N2Nc2ccccc2F)cc1Br (stereo not given) | 0.89 | 0.476 (inactive) | 0.378 | -0.0664 | 0.693 | 2.91 | 0.408 | 1.34 | -0.577 | 1.1 |
| C=CC(CO)NC(=O)OCC1c2ccccc2-c2ccccc21 (stereo not given) | -0.335 | 0.314 (inactive) | 0.0242 | -0.108 | -0.192 | 0.121 | -0.0184 | 0.0668 | 0.566 | 0.47 |
| [N-]=[N+]=NCc1ccccc1C[C@]1(C(=O)O)COC(c2ccc(OCCCO)cc2)=N1 | 0.748 | -0.496 (inactive) | -0.0525 | -0.14 | 0.805 | -0.0577 | -0.369 | -0.91 | -2.26 | -0.927 |

— PubChem BioAssay
